Among all 370,000 compounds or so, about 3,100 (0.84%) were called active.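 The calls were made as follows: active = inhibition above the mean of compounds lying between control limits plus 3 SD, set per campaign (cut at about 8.5% in these data); inactive = the rest.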 The full list was thinned out, with actives kept by preference.

For 83 compounds, inhibition results are on record in PubChem BioAssay AID720648 (The Scripps Research Institute Molecular Screening Center, 2013).

In this assay the target is Disintegrin and metalloproteinase domain-containing protein 17 (Homo sapiens) (UniProt P78536). The experiment in a line: inhibition of ADAM17 peptide cleavage – biochemical, QFRET, primary screen (AID 720648).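 Also: 0% = DMSO-only wells as the low control.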 Particulars: recombinant ADAM17, EDANS/DABCYL FRET peptide cleavage; at 6.95 µM; active compounds read high.
Chain of Disintegrin and metalloproteinase domain-containing protein 17 (Homo sapiens) (P78536 215-824 limits assumed): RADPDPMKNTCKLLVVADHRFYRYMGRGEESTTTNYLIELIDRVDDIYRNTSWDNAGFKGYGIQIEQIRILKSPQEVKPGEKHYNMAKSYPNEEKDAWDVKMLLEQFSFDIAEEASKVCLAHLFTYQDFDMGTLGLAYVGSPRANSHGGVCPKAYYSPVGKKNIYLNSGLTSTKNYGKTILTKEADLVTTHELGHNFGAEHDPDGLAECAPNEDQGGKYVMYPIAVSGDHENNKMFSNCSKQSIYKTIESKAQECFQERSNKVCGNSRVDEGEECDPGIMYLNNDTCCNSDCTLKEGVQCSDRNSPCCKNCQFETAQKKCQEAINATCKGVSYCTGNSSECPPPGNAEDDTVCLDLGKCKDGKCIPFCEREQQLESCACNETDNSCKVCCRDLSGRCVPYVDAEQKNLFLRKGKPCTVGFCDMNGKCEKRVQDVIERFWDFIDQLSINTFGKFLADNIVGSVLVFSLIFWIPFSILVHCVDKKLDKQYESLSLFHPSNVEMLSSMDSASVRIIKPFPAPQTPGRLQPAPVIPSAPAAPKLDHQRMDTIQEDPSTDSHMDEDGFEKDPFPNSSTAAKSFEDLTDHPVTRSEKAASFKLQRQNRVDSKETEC
On to `O=C1CC[C@@]23CCCN2C(=O)CCC[C@H]3[C@H]1Cc1ccccc1`, for which the inhibition was -7.14% (inactive).

In the case of `CN1[C@H](Cc2ccccc2)COc2cccc(N3CCSCC3)c2S1(=O)=O`, the inhibition was -1.43% (inactive).

For `Cc1ccc(S(=O)(=O)NCCSc2ccccc2)cc1[N+](=O)[O-]`, the inhibition is 10.7% (active).

With `C[C@@H]1CN([C@H](C)CO)C(=O)c2cc(-c3ccc(F)cc3)cnc2O[C@H]1CN(C)C(=O)c1ccc(F)cc1`, the inhibition was 11.7% (active).

For `COc1ccc(Cn2ccc3ccc(-c4ccc5ccn(Cc6ccccc6C)c5c4)cc32)cc1`, the inhibition is -14.6% (inactive).

For the compound `C=CS(=O)(=O)N(Cc1nnn(Cc2ccccc2)c1Br)[C@H](C(=O)OC)C(C)C`, the inhibition was 2.02% (inactive).

As for `CC1CCN(c2ccc(C(=O)O)cc2NS(=O)(=O)c2ccc(Br)s2)CC1`, the inhibition is -2.39% (inactive).

Turning to `Cc1sc2nc(SCC(=O)c3ccc(O)c(O)c3)n(Cc3ccco3)c(=O)c2c1C`, the inhibition was 10.2% (active).

On to `CCCCN=C1N/C(=C\c2ccco2)C(=O)N1c1ccccc1`, for which the inhibition was -3.3% (inactive).

On to `COC(=O)[C@]12C[C@H](CC(=O)NCCCN3CCCC3=O)C(=O)N(CCc3ccc(OC)c(OC)c3)C1=C[C@H](COCc1ccccc1)O[C@@H]2C`, for which the inhibition was -6.14% (inactive).

`COc1cccc(CNC(C)C(=O)Nc2ccc(S(=O)(=O)N3CCCC3)cc2)c1` (stereo not drawn): the inhibition was -0.82% (inactive).

For the compound `Cn1c(=O)c2sccc2n(Cc2ccc(Br)cc2)c1=O`, the inhibition was 0.1% (inactive).

`CS(=O)(=O)Nc1cccc(C2=NN(C(=O)c3cccc(F)c3)C(c3cccs3)C2)c1` (stereo not drawn): the inhibition was 1.09% (inactive).

As for `COc1cccc(NC(=O)C2C(c3ccccc3)C2(Cl)Cl)c1` (stereo not drawn), the inhibition was 9.55% (active).

In the case of `COc1ccc(-n2c(COc3ccc(C)cc3)nnc2SCC(=O)Nc2ccc(Oc3ccccc3)cc2)cc1`, the inhibition was -2.03% (inactive).

On to `COc1ccc(S(=O)(=O)N2CCN(C(C)C(=O)Nc3ccc(C(C)C)cc3)CC2)cc1` (stereo not drawn), for which the inhibition was 12.4% (active).

With `O=[N+]([O-])c1ccc(N2CCN(S(=O)(=O)c3ccc4ccccc4c3)CC2)cc1NCc1ccco1`, the inhibition was -3.62% (inactive).

Regarding `CCOC(=O)[C@]12CCCC=C1N(CCCOC)C(=O)[C@@H]2CC(=O)N1CCOCC1`, the inhibition is 2.05% (inactive).

Turning to `COc1ccc(CCNc2cc(N3CCN(C(=O)c4ccccc4OC)CC3)ccc2[N+](=O)[O-])cc1OC`, the inhibition is -5.46% (inactive).

As for `COCCCNC(=O)C[C@H]1C[C@@]2(C(=O)OC)C(=C[C@H](C(C)(C)C)O[C@@H]2C)N(Cc2ccc(Cl)cc2Cl)C1=O`, the inhibition was 3.29% (inactive).

With `CCOC(=O)[C@]12CCCCC/C=C\1N(Cc1ccc(OC)cc1)C(=O)[C@H]2CC(=O)N1CCOCC1`, the inhibition is -0.25% (inactive).

In the case of `Cc1ccc(S(=O)(=O)N2C[C@]3(O)C[C@@H]4C(=O)N(c5ccccc5)C(=O)[C@@H]4C[C@]3(OC(=O)NC3CC3)C2)cc1`, the inhibition is -1.11% (inactive).

For `CC(C)N(C(=O)[C@H]1C[C@H](CC(=O)NC(C)(C)C)C(=O)N2CCc3c([nH]c4ccc(Cl)cc34)[C@]12C)C(C)C`, the inhibition was 8.65% (active).

Turning to `N[C@@H](Cc1ccccc1)C(=O)N1CCC[C@@H]1C(=O)N1CCC2CCN(S(=O)(=O)c3ccccc3)CC21` (stereo partly drawn), the inhibition is -3.15% (inactive).

For the compound `COc1ccc(C(=O)OCCN2CCN(C3CN(Cc4cn(Cc5ccccc5F)nn4)S(=O)(=O)C3)CC2)cc1OC` (stereo not drawn), the inhibition is -4.52% (inactive).

Consider `CSc1ccc(C=Nn2c(-c3ccc(F)cc3)n[nH]c2=S)cc1`, for which the inhibition is -0.62% (inactive).

For the compound `CCN1C(=O)[C@H]2[C@@H](c3ccc(C(F)(F)F)cc3)N[C@]3(CCCN(Cc4ccc(Br)cc4)C3=O)[C@H]2C1=O`, the inhibition was 0.02% (inactive).

For `COc1cccc(CSc2nnc(-c3cccnc3)n2Cc2ccccc2)c1`, the inhibition is -1.8% (inactive).

`COC(=O)C[C@@H]1CC[C@@H]2[C@@H](COc3ccc(NC(=O)Nc4ccc(F)c(F)c4)cc3C(=O)N2C)O1`: the inhibition is 1.31% (inactive).

With `O=[N+]([O-])c1cc(S(=O)(=O)NCCc2ccccn2)ccc1Cl`, the inhibition was 0.55% (inactive).

Take `C(=C\c1ccccc1)/CSc1nnc(-c2cccnc2)n1Cc1ccco1`: the inhibition is -2.99% (inactive).

As to `Oc1ccc(/C=C/c2c(F)cccc2F)c2cccnc12`, the inhibition was -0.42% (inactive).

`C=CCC[C@H](Cc1ccc(F)cc1)C(=O)OC[C@@H](NC(=O)[C@@H](CC=C)CC(=O)N[C@H](CO)Cc1ccccc1)C(C)(C)C`: the inhibition was 4.84% (inactive).

For `O=C(O)CCC(=O)N(Cc1ccco1)c1nc(-c2ccccc2)cs1`, the inhibition was -2.47% (inactive).

Take `COc1ccc(C(=O)NC2CC(C)(C)NC(C)(C)C2)cc1OC`: the inhibition is -2.12% (inactive).

For `CC1(Cc2cccc(C#N)c2)C(=O)Nc2ccc(-c3cccc(C(F)(F)F)c3)cc21` (stereo not drawn), the inhibition is 11.2% (active).

Turning to `COc1ccc(CSc2nnc(SCC(=O)Nc3ccccc3C(F)(F)F)s2)cc1`, the inhibition was 1.07% (inactive).

`COc1ccc(-n2c(SCC(=O)Nc3ccc4c(c3)OCCO4)nnc2-c2ccc(Cl)cc2)cc1`: the inhibition is 4.24% (inactive).

Turning to `C=CC(COCc1ccccc1)N(Cc1ccccc1)S(=O)(=O)c1ccccc1Br` (stereo not drawn), the inhibition was -0.15% (inactive).

With `CC(C)(C)c1ccc(S(=O)(=O)NCC2CCN(C(=O)C(=O)c3cc4ccccc4o3)CC2)cc1`, the inhibition is 9.75% (active).

As for `C[C@@H]1COc2cccc(N3CCCC3)c2S(=O)(=O)N1C`, the inhibition was -5.16% (inactive).

With `C[C@H](NC(=O)c1nc[nH]c1C(=O)NCC(=O)OC(C)(C)C)c1ccccc1`, the inhibition was -0.12% (inactive).

Turning to `CCOc1c(Br)cc(/C=C2\C(=O)N(CCC#N)N=C2C)cc1OC`, the inhibition was 8.65% (active).

Regarding `N#C/C(=C/c1ccc(N2CCCCC2)o1)C(=O)NCCc1c[nH]c2ccccc12`, the inhibition was 15.4% (active).

Turning to `C#CCCN([C@H](C(=O)OC)C(C)C)S(=O)(=O)c1ccc(F)cc1Br`, the inhibition was 2.67% (inactive).

With `CC1(C(=O)NCc2ccc3c(c2)OCO3)CCN1C(=O)Cc1cccc2ccccc12` (stereo not drawn), the inhibition is -3.18% (inactive).

In the case of `O=C(Nc1cc(F)cc(F)c1)OC1CCC12CCC(c1ccccc1)CC2` (stereo not drawn), the inhibition was 3.79% (inactive).

Regarding `Cc1nc(CNc2ncnc3ccc(-c4ccc5c(c4)OCO5)cc23)cs1`, the inhibition was -54.3% (inactive).

Turning to `COc1ccc(CN(CCN2CCOCC2)C(=O)c2ccc(C)cc2)cc1OC`, the inhibition was 2.83% (inactive).

As for `Cc1ccccc1OS(=O)(=O)c1cccc([N+](=O)[O-])c1`, the inhibition was 3.53% (inactive).

`Cc1ccc(C2=CCN(C)C(=O)N2c2ccc(Cl)cc2)cc1`: the inhibition is 0.02% (inactive).

On to `CCCC(=O)Nc1cccc(NC(=S)NC(=O)C(C)Oc2ccc(Cl)cc2Cl)c1` (stereo not drawn), for which the inhibition was 2.78% (inactive).

In the case of `C=CCN1C(=O)[C@@H](CC(=O)N2CCN(C(=O)OCC)CC2)[C@]2(C(=O)OCC)CCCCC/C=C/12`, the inhibition is -4.2% (inactive).

As to `COc1cc(/C=N/n2c(C)n[nH]c2=S)ccc1OCc1ccccc1`, the inhibition is 10.8% (active).

For the compound `COc1ccccc1N(C(=O)Cn1nnc2ccccc21)C(C(=O)NCc1ccco1)c1ccc(C)o1` (stereo not drawn), the inhibition is -3.12% (inactive).

Take `CC(C)CC1C(=O)N(Cc2cn(CC3CCCCC3)nn2)CCS(=O)(=O)N1Cc1ccc(-c2ccc(Cl)cc2)cc1` (stereo not drawn): the inhibition was -0.31% (inactive).

As for `COc1cc(NC(=O)c2cc(-c3ccc(F)cc3OC(C)C)n[nH]2)cc(OC)c1OC`, the inhibition was 3.11% (inactive).

Take `Cc1ccc(-n2c(SCC(=O)Nc3ccc(S(=O)(=O)Nc4nccs4)cc3)nnc2-c2ccncc2)cc1`: the inhibition was -0.27% (inactive).

On to `CCSc1nnc(SCC(=O)NNC(=O)c2ccccc2F)s1`, for which the inhibition was -2.03% (inactive).

Consider `O=C(CSc1nc2c(c(=O)[nH]1)CCCC2)N1CCCCC1`, for which the inhibition is -1.39% (inactive).

`CC(C)CNC(=O)OCc1cn(Cc2ccc(F)cc2)nn1`: the inhibition is 3.83% (inactive).

`COc1cccc(NS(=O)(=O)c2ccc(-c3coc(C)n3)cc2)c1`: the inhibition was 0.72% (inactive).

Regarding `CCCOc1ccc(Oc2c(Cl)cnn(Cc3cccc4ccccc34)c2=O)cc1`, the inhibition was -6.8% (inactive).

`COc1ccc(-n2c(SCC(=O)Nc3ccc4cn[nH]c4c3)nnc2-c2cccnc2)cc1`: the inhibition is 2.47% (inactive).

As for `O=C(CSc1nc(-c2ccccc2)cs1)Nc1cccc([N+](=O)[O-])c1`, the inhibition is 8.67% (active).

`O=C(NC1CCC1)c1ccc(C#CC2CC2)cn1`: the inhibition is -2.55% (inactive).

With `O=c1c(-c2ccc(Cl)cc2)[n+]([O-])c2ccccc2n1OCc1nc2ccccc2[nH]1`, the inhibition is -12.2% (inactive).

On to `O=C(COC(=O)c1ccccn1)Nc1cccc2ccccc12`, for which the inhibition is -0.52% (inactive).

`Cc1ccc(S(=O)(=O)N(C)CC(=O)NCCc2c[nH]c3ccccc23)cc1`: the inhibition is 0.52% (inactive).

`Cc1ccc(Cn2nnc3c(=O)[nH]c(C4CCN(S(=O)(=O)/C=C/c5ccccc5)CC4)nc32)cc1`: the inhibition was 8.9% (active).

Regarding `S=C(NCc1ccc(Cl)cc1)NC12CC3CC(CC(C3)C1)C2`, the inhibition was 14.9% (active).

Regarding `COc1cccc(N(C)C(=O)[C@@H](C)[C@@H](O)c2ccc3ccccc3c2)c1`, the inhibition is -0.07% (inactive).

In the case of `Nn1c(SCC(=O)Nc2ccc(S(N)(=O)=O)cc2)nnc1-c1n[nH]c2c1CCC2`, the inhibition is -1.11% (inactive).

For the compound `COc1cccc(CNC(=O)C2CCCN(c3nc4ccccc4o3)C2)c1OC` (stereo not drawn), the inhibition was 1.62% (inactive).

As to `O=C(NC1CCCC1)C1CSCCS(=O)(=O)N1Cc1ccccc1` (stereo not drawn), the inhibition is -0.05% (inactive).

With `C/C(Cl)=C\Cn1c(Nc2cccc(C)c2)nc2c1c(=O)n(C)c(=O)n2C`, the inhibition is 1.3% (inactive).

Take `O=C(CN1CCCCCC1)Nc1ccc(S(=O)(=O)N2CCCCC2)cc1`: the inhibition is -1.57% (inactive).

In the case of `O=C(Nc1cc(Cl)cc(Cl)c1)OCCN1CCCC12CCC(c1ccccc1)CC2` (stereo not drawn), the inhibition is 1.56% (inactive).

With `CC1C(=O)N(Cc2cn(Cc3ccco3)nn2)CCS(=O)(=O)N1Cc1ccc(-c2cccc(CO)c2)cc1` (stereo not drawn), the inhibition was 0.84% (inactive).

On to `COc1ccc(S(=O)(=O)Nc2ccc(O)c(Sc3nc4ccccc4s3)c2)cc1`, for which the inhibition was 9.23% (active).

As for `CCOc1ccc(Oc2c(Cl)cnn(-c3ccc(C)cc3)c2=O)cc1`, the inhibition is -4.44% (inactive).

On to `COc1ccc(OCC(=O)OCC(=O)Nc2ccc(S(=O)(=O)N3CCCCC3)cc2)cc1`, for which the inhibition was -0.04% (inactive).

In the case of `Cc1ccc(CN2CCCCC(NC(=O)C3CCCCC3)C2=O)cc1` (stereo not drawn), the inhibition was 1.84% (inactive).

For orientation: inhibition means the drop in the measured response relative to a control, in per cent.
